# Assay results taken from PubChem BioAssay AID1851 (National Center for Advancing Translational Sciences (NCATS), 2009).
# In all, about 16,000 compounds went through this assay and about 5,800 (36%) were called active. Roughly 23% stayed inconclusive and do not appear here. This is one part of the list. A number with no mark means an inactive call. Calls come from the whole dose curve; as a rule, active = well fitted curve in the direction sought with a large enough effect; inconclusive = small, poorly fitted or top-dose-only effect, or effect the other way; inactive = no such curve, though single readings can be large or run the other way.
# Target: Cytochrome P450 2C19 (Homo sapiens) (UniProt P33261)
# Assay: Cytochrome panel assay with activity outcomes
# Details: recombinant CYP, pro-luciferin dealkylation, luminescence, p450-cyp2c19; series mostly up to 57.1 µM
# % is set by controls: 0 for no effect and ±100 for the full control effect.
# Cytochrome P450 2C19 (Homo sapiens), sequence (P33261 whole entry, looked up): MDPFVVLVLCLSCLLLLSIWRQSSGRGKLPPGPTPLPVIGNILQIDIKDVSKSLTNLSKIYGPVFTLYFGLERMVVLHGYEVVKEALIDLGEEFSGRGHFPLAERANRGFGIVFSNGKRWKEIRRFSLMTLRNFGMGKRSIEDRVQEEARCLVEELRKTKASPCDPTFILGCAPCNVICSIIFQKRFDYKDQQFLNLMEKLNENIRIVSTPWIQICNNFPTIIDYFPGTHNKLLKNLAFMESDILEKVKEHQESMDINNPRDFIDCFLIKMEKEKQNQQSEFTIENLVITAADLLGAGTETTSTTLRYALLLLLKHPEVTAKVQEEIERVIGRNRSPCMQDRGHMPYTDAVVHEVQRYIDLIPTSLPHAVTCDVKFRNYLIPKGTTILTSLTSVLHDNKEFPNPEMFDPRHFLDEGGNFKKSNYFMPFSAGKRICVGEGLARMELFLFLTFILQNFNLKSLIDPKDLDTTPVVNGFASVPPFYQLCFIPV
SMILES,AC50,"activity, negative = inhibition"
Cc1c(C=O)c2ccccn2c1C(=O)c1ccncc1,1.78 µM (active),
N[C@@](CC(=O)O)(Cc1ccccc1)C(=O)O,,22.4% [at 11.4 µM]
O=C(CN(Cc1ccccc1)S(=O)(=O)c1ccc2c(c1)OCCO2)N/N=C/c1ccc(F)cc1,3.98 µM (active),
C=CCn1c(C)cc(C(=O)CN2C(=O)c3ccccc3C2=O)c1C,3.98 µM (active),
CCCn1nnnc1NC(=O)COc1ccc(Cl)cc1C,7.94 µM (active),
CCC(=O)N[C@@H]1CCc2cccc(OC)c2C1,inactive,
CC1(C)O[C@H]2C[C@@H]3[C@H]4CCC5=CC(=O)CC[C@@]5(C)[C@]4(F)[C@@H](O)C[C@@]3(C)[C@@]2(C(=O)CCl)O1,inactive,
COC(=O)C1=C(C)OC(N)=C(C#N)C1c1cc(OC)ccc1OC (centres undefined),7.94 µM (active),
CN(C)/N=N\c1nc[nH]c1C(N)=O,inactive,
c1csc(CNc2cc(-c3ccoc3)ncn2)c1,10 µM (active),
CC1Cc2ccccc2N1C(=O)CN1C(=O)COc2ccccc21 (centres undefined),3.16 µM (active),
CN(C)CC[C@H](c1ccc(Cl)cc1)c1ccccn1,inactive,
C[N+](C)(C)CCOC(N)=O,inactive,
Fc1ccc(Nc2ccnc(-c3ccccc3C(F)(F)F)n2)cc1,10 µM (active),
CN(C)Cc1ccccc1-c1ccc2ncnc(NC3CCNCC3)c2c1,inactive,
CCOc1[nH]n(-c2ccc(Cl)cc2)c(=O)c1C=Nc1ccc(Cl)cc1,inactive,
CS(=O)(=O)Nc1cccc(-c2nc(N3CCOCC3)c3ccccc3n2)c1,inactive,
O=C(O)C[C@H](Cc1ccccc1)C(=O)O,,-9.67% [at 11.4 µM]
O=C1c2ccccc2C(=O)C1c1ccccc1,inactive,
CC1(C)O[C@H]2[C@@H](c3[nH]nc4c(=O)[nH]c(=O)[nH]c34)OC[C@H]2O1,,9.71% [at 11.4 µM]
CCOC(=O)C1=C(C)NC(C)=C(C(=O)OC)[C@H]1c1cccc([N+](=O)[O-])c1,0.251 µM (active),
COc1cc(C2C(C#N)=C(N)OC3=C2C(=O)CCC3)c([N+](=O)[O-])cc1OC (centres undefined),inactive,
c1ccc(Nc2nc(-c3cccnc3)nc3ccccc23)cc1,inactive,
CN(C)c1ccc(-c2cncnc2NCCc2cnc[nH]2)cc1,0.0794 µM (active),
O=S(=O)(N/N=C\c1ccc2c(c1)OCO2)c1ccc(Cl)cc1,0.794 µM (active),

SMILES,AC50,"activity, negative = inhibition"
O=C(O)/C=C\C(=O)Nc1cccc2c1-c1ccccc1C2=O,,28.6% [at 11.4 µM]
CCCN(CCc1ccccc1)[C@H]1CCc2c(O)cccc2C1,inactive,
CCNc1ncc2nc(-c3cc(F)cc(F)c3)c(=O)n(CCC#N)c2n1,inactive,
O=C(O)[C@@H]1[C@@H](C(=O)Nc2ccccc2)[C@@H]2C=C[C@@H]1O2,,-3.64% [at 11.4 µM]
CC(C)OC(=O)C1=C2SCC(=O)N2C(N)=C(C#N)C1,2.51 µM (active),
CS/C(N)=N/N=C/c1ccc([N+](=O)[O-])cc1,14.1 µM (active),
CCCNC(=O)OC[C@@H]1O[C@H](CCO/N=C\[C@@H](C)[C@H](OCc2ccccc2)C(C)C)C=C[C@@H]1Oc1ccc(OC)cc1,3.16 µM (active),
COc1ccc(N(C)S(=O)(=O)c2ccc3c(c2)CCC(=O)N3)cc1,6.31 µM (active),
Cc1ccc(/C(O)=C2/C(=O)C(=O)N(CCCn3ccnc3)C2c2ccccn2)cc1 (centres undefined),2.82 µM (active),
Cc1cc(C)nc(NS(=O)(=O)c2ccc(N)cc2)n1,inactive,
CN(C)C(=N)N=C(N)N,inactive,
c1cc2c(cc1C1CCCCC1)c1c3n2CCN[C@H]3CCC1,1 µM (active),
c1ccc2c(CSc3nnc(-c4ccncc4)o3)cccc2c1,0.282 µM (active),
COCCNC(=O)COc1ccc(Oc2ccccc2)cc1,11.2 µM (active),
COc1cccc(NC(=S)NNC(=O)C(C)n2nc(C)c([N+](=O)[O-])c2C)c1 (centres undefined),7.94 µM (active),
COC(=O)c1cccc(C(=O)Nc2ccc(C)cc2)n1,11.2 µM (active),
c1csc(CNc2ccnc(-c3ccc4c(c3)OCO4)n2)c1,5.01 µM (active),
O=C1Cc2c([nH]c3ccc(Br)cc23)-c2ccccc2N1,inactive,
C[C@@H](C(=O)Nc1ccc2ccccc2c1)[C@H]1C[C@]1(C)[C@H](NC(=O)c1cnccn1)c1ccccc1,15.8 µM (active),
Cc1cc(NC(=S)NC(=O)CC(C)C)ccc1Br,3.55 µM (active),
CC1=NN(c2ccccc2)C(=O)[C@@H]1N=Nc1ccc(S(N)(=O)=O)cc1,,20.1% [at 11.4 µM]
CS(=O)(=O)Nc1cccc(-c2ccc3ncnc(N4CCNCC4)c3c2)c1,inactive,
COCC(=O)N1CCC2(CCCN(c3cccc(-c4ccccc4)c3)C2)CC1,15.8 µM (active),
Cc1ccc(-c2csc3ncnc(NCCN4CCOCC4)c23)cc1,11.2 µM (active),
